HT1080-NT tox: kills 2HG-producing HT-1080-NT fibrosarcoma cells; HT-1080-NT fibrosarcoma viability, CellTiter-Glo ATP luminescence, 48 h; Potency, µM (doses to about 46.1 µM), for inactives: at the top dose activity, negative = less viability, most hits filed as cytotoxic; 360,000 tested, 1.6% active; AID 686970;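 further: NT is the 2HG producing partner of a matched IDH1 knockdown line; 0% = DMSO-treated cells and -100% = media-only wells without cells; nearly all actives have a fitted effect of over 55% in size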
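Compounds were tested in concentration-response format on HT-1080-NT cells for 48 hours at 37 degrees C. Cell viability came from CellTiter-Glo luminescence; curves were classified by r2, response magnitude and activity.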
DT40 TDP1 CPT: DT40-hTDP1 cell growth loss with CPT | Potency, µM (series often up to 46.2 µM), for the others: top-dose activity change, negative = growth inhibition, most hits filed as inhibitors | chicken DT40 Tdp1-/-;hTDP1 cells + 20 nM CPT, ATP luminescence, 48 h | AID 686979 | 420,000 tested, 12% active; further: on the % scale 0 is the no-effect control and ±100 the full control effect; nearly all actives have a fitted effect of over 55% in size
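Chicken DT40 Tdp1-/- cells stably complemented with human TDP1 were seeded at 400 cells/well in medium containing 20 nM camptothecin, exposed to pin-transferred compounds, and grown at 37 °C for at least 48 hr. Viability was read as ATP luminescence.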
TDP1 cell noCPT: qHTS for Inhibitors of human tyrosyl-DNA phosphodiesterase 1 (TDP1): qHTS in cells in absence of CPT; DT40 Tdp1-/- hTDP1 cells, no CPT, ATP luminescence, 48 h; Potency, µM (doses to about 46.2 µM), without a hit: top-dose activity change, negative = growth inhibition, usual class: inhibitors; 420,000 tested, 15% active; AID 686978, 2013; further: on the % scale 0 is the no-effect control and ±100 the full control effect; nearly all actives have a fitted effect of over 55% in size
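DT40 Tdp1-/-;hTDP1 cells, no CPT (DMSO vehicle only), 400 cells/well; compounds pin-transferred; ≥48 hr, 37 °C; CellTiter-Glo 30 min RT dark, luminescence read.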
TGFb SMAD3 inh: blocks TGF-b signaling; 410,000 tested, 1.2% active; AID 588855; HepG2 CAGA-GFP TGF-b/SMAD3 reporter, GFP fluorescence, 18 h; TGF-beta stimulated, 500 pg/mL final; Potency, µM (top dose mostly 46.1 µM), for the others: at the highest dose activity, negative = inhibition, usual class: inhibitors; further: on the % scale 0 is the no-effect control and ±100 the full control effect; nearly all actives have a fitted effect of over 65% in size
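HEPG2 CAGA-GFP reporter cells (1000/well, DMEM with 1% FBS) received compounds, then recombinant TGF-beta at 500 pg/mL final for 18 hours at 37 degrees C. Per-cell GFP summed per well was normalised to unstimulated and stimulated DMSO controls before curve fitting.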
HT1080 IDH1KD tx: HT-1080 IDH1 knockdown cell toxicity (counter line); HT-1080 IDH1 knockdown viability, ATP luminescence, 48 h; Potency, µM (highest dose often 46.1 µM), for inactives: at the highest dose activity, negative = toxicity, most hits filed as cytotoxic; 360,000 tested, 2% active; AID 686971;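 further: 0% = DMSO wells and -100% = cell-free medium wells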
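Viability of IDH1-knockdown HT-1080 fibrosarcoma cells was assessed by CellTiter-Glo after 48 h at 37 °C with titrated compound; concentration-effect curves were classified by fit quality and response size.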
HepG2 tox: kills HepG2 cells in TGF-b inhibitor counter-screen | HepG2 CAGA-GFP viability, ATP luminescence, 18 h | Potency, µM (highest dose often 46.1 µM), without a hit: top-dose activity change, negative = cytotoxicity, actives largely listed as cytotoxic | 410,000 tested, 0.76% active
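HepG2 CAGA-GFP cells (1000/well, DMEM with 1% FBS) received compound, then TGF-beta at 500 pg/mL final, and were incubated 18 hours at 37 degrees C. Viability was read by CellTiter-Glo luminescence. Media-only wells were set as complete cell-killing and DMSO as no toxicity.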
The depositor's hits bear a star; [ ] = remark or other dose. Shown are actives, neighbours in structure and some others; about 17% of the full set was active somewhere. The call rests on the fitted dose curve; in most records, active means well fitted curve in the direction sought with a large enough effect; inconclusive means small, poorly fitted or top-dose-only effect, or another doubt; inactive means no such curve, though single readings can be large; an effect the other way counts as inactive or inconclusive. Potency means the concentration at half of the fitted maximal effect.

Screening CCOC(=O)C1=C(N)Oc2c(c(=O)[nH]c3ccccc23)C1c1ccccc1 (configuration not stated) returned HT1080-NT tox inconclusive, DT40 TDP1 CPT 23µM*, TDP1 cell noCPT 13µM*, TGFb SMAD3 inh 0%, HT1080 IDH1KD tx -27% and HepG2 tox -26%.
`CCCCn1c2nc3ccccc3nc2c2c(=O)n(CCC)cnc21` gave HT1080-NT tox 11%, DT40 TDP1 CPT inconclusive, TDP1 cell noCPT inconclusive, TGFb SMAD3 inh -13%, HT1080 IDH1KD tx 9% and HepG2 tox -27%.
Screening O=C(CSc1nnc(SCc2ccc(Cl)cc2)s1)N/N=C/c1c(Cl)cccc1Cl returned HT1080-NT tox inconclusive, DT40 TDP1 CPT inconclusive, TDP1 cell noCPT 26µM*, TGFb SMAD3 inh -14%, HT1080 IDH1KD tx inconclusive and HepG2 tox -38%.
`CCOc1cccc(NC(=O)C2CC(=O)N(C)C(=Nc3cccc(F)c3)S2)c1` (configuration not stated) gave HT1080-NT tox -30%, DT40 TDP1 CPT inconclusive, TDP1 cell noCPT 18µM*, TGFb SMAD3 inh inconclusive, HT1080 IDH1KD tx inconclusive and HepG2 tox -13%.
CC(=O)/C(C#N)=C1\NC(=O)C(Cc2ccccc2)S1 (configuration not stated) was read as HT1080-NT tox -6%, DT40 TDP1 CPT inconclusive, TDP1 cell noCPT inconclusive, TGFb SMAD3 inh 24%, HT1080 IDH1KD tx inconclusive and HepG2 tox -16%.
`COc1ccccc1C(=O)NC(CCSC)C(=O)NNC(=O)c1ccncc1` (configuration not stated) gave HT1080-NT tox -2%, DT40 TDP1 CPT 0%, TDP1 cell noCPT 4%, TGFb SMAD3 inh 12%, HT1080 IDH1KD tx 1% and HepG2 tox 2%.
Screening CCOCCCNC(=O)C(c1ccc(Cl)cc1)N(Cc1cccs1)C(=O)CNC(C)=O (configuration not stated) returned HT1080-NT tox 13%, DT40 TDP1 CPT -9%, TDP1 cell noCPT -1%, TGFb SMAD3 inh 9%, HT1080 IDH1KD tx 11% and HepG2 tox -4%.
For CCC(C(=O)NC1CCCC1)N(Cc1ccco1)C(=O)CNS(=O)(=O)c1ccccc1 (configuration not stated) the results were HT1080-NT tox 22%, DT40 TDP1 CPT -2%, TDP1 cell noCPT -17%, TGFb SMAD3 inh -10%, HT1080 IDH1KD tx 2% and HepG2 tox -6%.
`O=c1c2ccccc2nnn1CSc1nc2ccccc2c(=O)n1Cc1ccco1` gave HT1080-NT tox 1%, DT40 TDP1 CPT 23µM*, TDP1 cell noCPT 21µM*, TGFb SMAD3 inh 5%, HT1080 IDH1KD tx 8% and HepG2 tox 5%.
`COc1ccc(/C=C2\CCC(C3CCCC3)C2=O)cc1` (configuration not stated) gave HT1080-NT tox 8%, DT40 TDP1 CPT 4%, TDP1 cell noCPT -4%, TGFb SMAD3 inh 4%, HT1080 IDH1KD tx 12% and HepG2 tox 12%.
COc1ccccc1CNS(=O)(=O)c1c(C)[nH]c(=O)[nH]c1=O was read as HT1080-NT tox 0%, DT40 TDP1 CPT 2%, TDP1 cell noCPT -9%, TGFb SMAD3 inh -1%, HT1080 IDH1KD tx 20% and HepG2 tox 0%.
CCc1ccc(NC(=O)CSC2=Nc3ccccc3C3=NC(CC(=O)NC4CCCCC4)C(=O)N23)cc1 (configuration not stated) was read as DT40 TDP1 CPT 12µM*, TDP1 cell noCPT 9.2µM*, TGFb SMAD3 inh -8% and HepG2 tox -32%.
`CN1/C(=C\C=N\NC(=O)c2ccc(O)cc2)C(C)(C)c2ccccc21` gave HT1080-NT tox -15%, DT40 TDP1 CPT 21µM*, TDP1 cell noCPT 18µM*, TGFb SMAD3 inh 0%, HT1080 IDH1KD tx -25% and HepG2 tox -33%.
`CC(C)(C)c1cc(NC(=O)c2cc(F)c(F)c(F)c2F)no1` gave HT1080-NT tox -11%, DT40 TDP1 CPT 29µM*, TDP1 cell noCPT inconclusive, TGFb SMAD3 inh 7%, HT1080 IDH1KD tx -4% and HepG2 tox -11%.
Screening COc1ccccc1-c1noc(-c2ccncc2)n1 returned HT1080-NT tox -12%, DT40 TDP1 CPT -3%, TDP1 cell noCPT -19%, TGFb SMAD3 inh -8%, HT1080 IDH1KD tx -12% and HepG2 tox -19%.
`NC(=S)N=Nc1c(O)n(Cc2ccc(Br)cc2)c2ccccc12` gave HT1080-NT tox inconclusive, DT40 TDP1 CPT 5.2µM*, TDP1 cell noCPT 4.6µM*, TGFb SMAD3 inh inconclusive, HT1080 IDH1KD tx 3.7µM* and HepG2 tox -52%.
Screening CCCCN(CCCC)c1ccc(/C=C/c2ccnc3ccccc23)cc1 returned DT40 TDP1 CPT inconclusive, TDP1 cell noCPT inconclusive, TGFb SMAD3 inh 42% and HepG2 tox -40%.
Screening O=C(CCC(=O)c1ccccc1)NCCc1c[nH]c2ccccc12 returned HT1080-NT tox -6%, DT40 TDP1 CPT 3%, TDP1 cell noCPT -1%, TGFb SMAD3 inh 28%, HT1080 IDH1KD tx -4% and HepG2 tox 23%.
Screening CC(=NNC(=S)N1CC2CCC(CC2)C1)c1ccccn1 returned HT1080-NT tox -23%, DT40 TDP1 CPT 0.0082µM*, TDP1 cell noCPT 0.018µM*, TGFb SMAD3 inh inconclusive, HT1080 IDH1KD tx -17% and HepG2 tox 13µM*.
For COc1ccc(S(=O)(=O)N2c3ccccc3NC(=O)CC2C)cc1 (configuration not stated) the results were HT1080-NT tox -2%, DT40 TDP1 CPT -11%, TDP1 cell noCPT 4%, TGFb SMAD3 inh 0%, HT1080 IDH1KD tx -3% and HepG2 tox -28%.
`CC(OC(=O)CC1Sc2ccccc2NC1=O)C(=O)N(C)Cc1ccccc1` (configuration not stated) gave HT1080-NT tox -14%, DT40 TDP1 CPT inconclusive, TDP1 cell noCPT 21µM*, TGFb SMAD3 inh 4%, HT1080 IDH1KD tx -10% and HepG2 tox -9%.
`COc1cc(COc2ccc(S(=O)(=O)N3CCOCC3)cc2[N+](=O)[O-])ccc1OC(F)F` gave HT1080-NT tox -6%, DT40 TDP1 CPT 18µM*, TDP1 cell noCPT inconclusive, TGFb SMAD3 inh -26%, HT1080 IDH1KD tx -26% and HepG2 tox -23%.

Source: PubChem (National Center for Advancing Translational Sciences (NCATS))
